Source: PubChem BioAssay (National Center for Advancing Translational Sciences (NCATS))
Most compounds without a hit are left out; they make up all but 17% or so of the library.
TDP1 cell noCPT – qHTS for Inhibitors of human tyrosyl-DNA phosphodiesterase 1 (TDP1): qHTS in cells in absence of CPT; DT40 Tdp1-/- hTDP1 cells, no CPT, ATP luminescence, 48 h; Potency, µM (top dose mostly 46.2 µM), most hits filed as inhibitors; 420,000 compounds, 15% hits; AID 686978, 2013; also: nearly all actives have a fitted effect of over 55% in size
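A cellular qHTS used chicken DT40 cells lacking endogenous Tdp1 but carrying stably transfected human TDP1. Compounds were applied without camptothecin, and cell growth kinetics were judged by ATP-dependent luminescence after ≥48 hr.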
HT1080 IDH1KD tx – toxicity to HT-1080 IDH1 knockdown cells (counter line) | HT-1080 IDH1 knockdown viability, ATP luminescence, 48 h | Potency, µM (series often up to 46.1 µM), usual class: cytotoxic | 360,000 compounds, 2% hits | AID 686971
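Cytotoxicity counter-line: IDH1KD HT-1080, 48 h, CellTiter-Glo. Curves classed by r2, magnitude and activity.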
HT1080-NT tox – kills 2HG-producing HT-1080-NT fibrosarcoma cells; HT-1080-NT fibrosarcoma viability, CellTiter-Glo ATP luminescence, 48 h; 360,000 compounds, 1.6% hits; AID 686970; Potency, µM (doses to about 46.1 µM), usual class: cytotoxic;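 also: NT is the 2HG producing partner of a matched IDH1 knockdown line; nearly all actives have a fitted effect of over 55% in size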
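HT-1080-NT fibrosarcoma cells (2HG-overproducing), 750 cells/well in RPMI with 5% FBS, dosed after 2 h and incubated 48 h at 37C. CellTiter-Glo luminescence normalized to DMSO and no-cell wells; concentration-response curves fitted and classed.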
HepG2 viability – counter-screen for TGF-b inhibitors: cytotoxicity in HepG2 cells; Potency, µM (top dose mostly 46.1 µM), usual class: cytotoxic; HepG2 CAGA-GFP viability, ATP luminescence, 18 h; 410,000 compounds, 0.76% hits
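CellTiter-Glo luminescence gave cytotoxicity after 18 hours at 37 degrees C. The cells were HepG2 CAGA-GFP in 1% FBS DMEM, stimulated with 500 pg/mL TGF-beta after compound addition. %Activity was normalised to no-cell wells (complete cell-killing) and DMSO (no toxicity), and curves were fitted and classified.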
TGFb SMAD3 inh – blocks TGF-b signaling; 410,000 compounds, 1.2% hits; HepG2 CAGA-GFP TGF-b/SMAD3 reporter, GFP fluorescence, 18 h; TGF-beta stimulated, 500 pg/mL final; AID 588855; Potency, µM (highest dose often 46.1 µM), actives largely listed as inhibitors; also: nearly all actives have a fitted effect of over 65% in size
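Per well, imaged GFP fluorescence of HEPG2 CAGA-GFP cells gives the signal; cells get compound, then TGF-beta (500 pg/mL final), 18 h at 37 degrees C; %Activity versus -TGF-beta and +DMSO controls.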
DT40 TDP1 CPT – growth inhibition of DT40 Tdp1-/-;hTDP1 cells with camptothecin (screen for TDP1 inhibitors) | 420,000 compounds, 12% hits | Potency, µM (titrated, usually from 46.2 µM), hits mostly inhibitors | chicken DT40 Tdp1-/-;hTDP1 cells + 20 nM CPT, ATP luminescence, 48 h | AID 686979; also: nearly all actives have a fitted effect of over 55% in size
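Chicken DT40 Tdp1-/- cells stably complemented with human TDP1 were seeded at 400 cells/well in medium containing 20 nM camptothecin, exposed to pin-transferred compounds, and grown at 37 °C for at least 48 hr. Viability was read as ATP luminescence.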
Numbers stand for hits; i = inactive; ? = inconclusive; nt = no result shown; [ ] = dose if it differs, or a comment. Calls follow the shape of the dose curve; as a rule, active = well fitted curve in the direction sought with a large enough effect; inconclusive = small, poorly fitted or top-dose-only effect, or another doubt; inactive = no such curve, though single readings can be large; an effect the other way counts as inactive or inconclusive.

SMILES	TDP1 cell noCPT	HT1080 IDH1KD tx	HT1080-NT tox	HepG2 viability	TGFb SMAD3 inh	DT40 TDP1 CPT
CCC(=O)N(c1nnc(SC(C)C(=O)Nc2ccc(N3CCOCC3)cc2)s1)C1CC1 (stereo unspecified)	i	i	i	i	i	i
Cn1c(-c2ccccc2)c(Sc2ccccc2)c2cc(-c3ccc4[nH]ccc4c3)ccc21	i	i	i	nt	nt	?
CN(C)S(=O)(=O)c1ccc(C(=O)Nc2nnc(-c3ccco3)o2)cc1	?	i	i	i	i	20.6µM
COc1ccc(-n2c(-c3ccc(Br)cc3)c[n+]3c2CCC3)cc1	4.6µM	?	?	i	i	18µM
COc1ccc(CNC(=O)C2CCCN(Cc3nc(-c4cccc(C)c4)oc3C)C2)cc1 (stereo unspecified)	13µM	i	i	i	?	13µM
Cn1c(Cl)cnc1C1CC(=O)c2cc(Cl)ccc2O1 (stereo unspecified)	2.59µM	9.2µM	?	i	?	4.11µM
Cc1cccc(-c2nc3ccccc3n3c(-c4ccccc4)c4c(=O)n(C)c(=O)n(C)c4c23)c1	i	nt	nt	i	i	i
CCc1ccccc1S(=O)(=O)Cc1ccc(C(=O)N2CCN(c3ccccc3OC)CC2)o1	13µM	i	?	i	?	8.2µM
O=C(O)c1ccccc1N=Nc1ccc(O)cc1	15µM	?	?	i	i	26µM
CCO[C@H]1OC(C(=O)NCc2ccccc2)=C[C@@H](C2CCCCC2)[C@@H]1CCCO	16µM	i	i	i	?	18µM
O=C(c1cccc(C(F)(F)F)c1)N1CCC2(CC1)NCCc1[nH]cnc12	i	i	i	i	i	i
O=C(NCc1cccc(C(F)(F)F)c1)c1ccc(=O)[nH]c1	i	i	i	i	i	i
O=C(Cn1nc(C(F)(F)F)c2c1CCC2)N1CCN(c2ccccc2)CC1	i	i	i	i	i	i
CN(C)c1nnc(-c2ccc(Cl)cc2)o1	i	i	i	i	i	i
Cc1ccc([C@H]2C[C@H](O)[C@@H](n3cc(-c4ccc(F)cc4)nn3)CN2Cc2cccs2)cc1	16µM	?	?	i	i	?
O=C(/C=C/c1ccccc1)OCCCCN=C1NS(=O)(=O)c2ccccc21	26µM	i	i	i	i	9.2µM
COc1cc2oc(=O)cc(CN3CCCCC3)c2cc1Cl	i	i	i	i	i	i
COC(=O)C(Cc1ccc(O)cc1)N1Cc2ccccc2C1=O (stereo unspecified)	i	i	i	i	i	i
COc1cc(CN2CCNC(=O)C2CC(=O)NC2CCC2)cc(OC)c1 (stereo unspecified)	i	i	i	i	i	i
Cn1c(CN2CCCCC2)nc2cc(NC(=O)c3ccccc3Cl)ccc21	23µM	?	i	i	i	16µM
Nc1[nH]c(C(=O)c2ccccc2)c(-c2ccncc2)c1C(=O)NCc1ccc(Cl)cc1	i	i	i	nt	nt	i
COc1ccc(-n2c(-c3ccc(Br)cc3)n[nH]c2=S)cc1	?	i	i	i	i	?
COCc1c(C(=O)NC2CCOC(C)(C)C2)cnn1-c1nccc(-c2cccs2)n1 (stereo unspecified)	i	nt	nt	nt	nt	i[9.04 µM]
CCOC(=O)CN1C(=O)N[C@@H](CCc2ccccc2)[C@H](C(=O)OC)[C@H]1C	i	i	i	i	i	i
O=C(CCN1CCN(S(=O)(=O)c2ccc(Br)cc2)CC1)Nc1ccccc1F	i	i	i	i	?	?
Brc1csc(CN2CCc3nc(Nc4ccccc4)ncc3C2)c1	23µM	nt	nt	i	13µM	21µM
CC1(NC(=O)NCCCCCCNC(=O)NC2(C)CCS(=O)(=O)C2)CCS(=O)(=O)C1 (stereo unspecified)	i	i	i	i	i	i
C=CCc1cccc2cc(C(=O)N3CCN(C(=O)c4ccccc4)CC3)c(=O)oc12	i	i	i	i	i	i
Cc1ccc(S(=O)(=O)N2CCN(C(=O)COC(=O)c3ccc(Cl)c(S(N)(=O)=O)c3)CC2)c(C)c1	i	i	i	i	i	i
Cc1cc(C(=O)CN2C(=O)NC(CCS(C)(=O)=O)C2=O)c(C)n1C1CC1 (stereo unspecified)	5.8µM	i	i	i	i	18µM
